Experimental data: PubChem BioAssay AID1460 (National Center for Advancing Translational Sciences (NCATS), 2008)
About 5,800 (2.1%) of roughly 270,000 compounds were called active. Not shown: some 16% with an inconclusive outcome. This excerpt belongs to a sample that is enriched for actives. Values without a mark were called inactive. Calls follow the shape of the dose curve; as a rule, active = well fitted inhibition curve with a large enough effect; inconclusive = small, poorly fitted or top-dose-only effect; inactive = flat fitted curve, though single readings scatter.

What follows are compounds tested against Microtubule-associated protein tau (Homo sapiens) (UniProt P10636) (assay: qHTS for Inhibitors of Tau Fibril Formation, Thioflavin T Binding). Conditions: recombinant tau K18 P301L (four-repeat tau fragment), heparin-induced fibrillization, ThT fluorescence; series mostly up to 57.4 µM; activity, negative = inhibition: at the top concentration.
Sequence of Microtubule-associated protein tau (Homo sapiens) (P10636 561-689 P618L limits assumed): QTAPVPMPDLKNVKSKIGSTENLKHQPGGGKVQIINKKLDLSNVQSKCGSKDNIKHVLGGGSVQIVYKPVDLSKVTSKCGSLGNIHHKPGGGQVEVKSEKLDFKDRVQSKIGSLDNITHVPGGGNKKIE
Procedure, shortened: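 Tau K18 P301L fragment (15 uM unlabeled plus 0.24 uM Alexa 594-labeled) in 100 mM sodium acetate pH 7 with compound, fibrillization induced by 20 uM heparin for 6 hr at 37 C. Thioflavin T (30 uM) added, fluorescence read after 1 hr (ex 450, em 510 nm).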
% is scaled to controls: 0 for no effect and ±100 for the full control effect; potency is read from the fitted curve at half-maximal effect.
Also: nearly all actives have a fitted effect of over 55% in size.

Row | Structure (SMILES) | activity, negative = inhibition [%] | Potency
1 | O=C(NCc1ccco1)C1CCCN(S(=O)(=O)c2ccccc2)C1 (stereo not given) | 9.5 | 
2 | Oc1ccc2ccccc2c1N=Nc1nccs1 |  | 7.94 µM (active)
3 | COc1ccccc1CNc1nccn(-c2ccc(F)cc2)c1=O | 1.99 | 
4 | CCOc1ccc(OCC)c(NC(=O)c2cc(C)nc3c2c(C)nn3-c2cccc(Cl)c2C)c1 | -9.07 | 
5 | CCOc1ccc(C(=O)Nc2ccc3nc4c(c(Nc5ccccc5OC)c3c2)CCCC4)cc1 |  | 14.1 µM (active)
6 | CCOC(=O)c1sc(NC(=O)c2ccncc2)nc1C | -5.11 | 
7 | CCc1ccc(NC(=O)CCS(=O)(=O)c2cc3c(cc2Cl)NC(=O)CO3)cc1 | 1.33 | 
8 | Cc1ccc(S(=O)(=O)c2c(Nc3cccc(Cl)c3)sc(C(=O)c3ccc4c(c3)OCO4)c2N)cc1 | -3.94 | 
9 | CCn1cc(C(=O)N2CCN(c3cc(C)ccc3C)CC2)c(=O)c2cc(S(=O)(=O)N(C)C3CCCCC3)ccc21 | -17 | 
10 | CC(C)(C)OC(=O)NCCCC1=CC2=CC(=O)C(C)(OC(=O)c3ccco3)C(=O)C2=CO1 (stereo not given) | -0.483 | 
11 | CC(C)OC(=O)c1c(NC(=O)c2ccco2)sc2c1CCCC2 | -13 | 
12 | CN(C)CCCN(C(=O)COc1ccccc1)c1nc2c(Cl)cccc2s1 | 3.98 | 
13 | CCCCN=C1C([N+](=O)[O-])=CC=C2C1=NC1(CCCCC1)N2O |  | 8.91 µM (active)
14 | CN1c2ccc(Cl)cc2-c2nc(SCC(=O)Nc3cc(F)ccc3F)ncc2S1(=O)=O | 4.12 | 
15 | O=C1CSC(=S)N1/N=C/c1ccc(O)c([N+](=O)[O-])c1 |  | 6.31 µM (active)
16 | Cc1cc(C)c(/C=C2\C(=O)Nc3ccccc32)[nH]1 |  | 3.16 µM (active)
17 | Cc1ccc(Cl)cc1NC(=O)C(C)n1nnc2sc(-c3ccccc3)cc2c1=O (stereo not given) |  | 17.8 µM (active)
18 | COC(=O)c1sc(=S)n(-c2ccccc2)c1N |  | inactive
19 | CCOC(=O)c1c(C)[nH]c(C)c1S(=O)(=O)NCC(=O)NCc1cccc(C)c1 | 3.96 | 
20 | CCOc1ccc(CNCc2c(C(=O)O)c(C)n(Cc3cccc(OC)c3)c2C)cc1OC | -12.9 | 
21 | CCOC(=O)c1cc(-c2ccccc2)n(-c2cccc(C(=O)Nc3cc(OC)cc(OC)c3)c2)c1C | 2.87 | 
22 | O=C(NC1(C(F)(F)F)N=C(c2ccccc2)N(C2CCCCC2)C1=O)c1ccccc1F (stereo not given) | -3.93 | 
23 | CNC(=O)CN1C(=O)c2cccnc2Sc2ccccc21 | -4.1 | 
24 | O=C(O)c1ccccc1C(=O)Nc1ccccc1[N+](=O)[O-] | -2.3 | 
25 | CCN1CCC(N(Cc2ccc(F)cc2)C(=O)Nc2cc(C)ccc2C)CC1 | -6.42 | 

Row | Structure (SMILES) | activity, negative = inhibition [%] | Potency
26 | COc1ccc(NC(=O)CSc2nc3ccccc3n2CC(=O)N2CCCCC2C)cc1 (stereo not given) | 1.12 | 
27 | O=C(CSC1=NCCS1)Nc1nc(-c2ccccc2)cs1 | -21.2 | 
28 | C#CCOc1ccc(C2CC(=O)Nc3c2c(C)nn3-c2nc(C)cc(C)n2)cc1 (stereo not given) | -6.86 | 
29 | Cc1ccc(-n2ncc(C(=O)N(C)Cc3ccccc3)c2-n2cccc2)cc1 | -13.8 | 
30 | Cc1ccc(C(=O)c2ccc(N3CCN(C)CC3)c([N+](=O)[O-])c2)cc1 | 2.39 | 
31 | COc1ccc(/C=C/C(=O)c2ccc(OC)cc2O)cc1 |  | 5.01 µM (active)
32 | Clc1cccc(-n2ncc3c(NCCc4ccccc4)ncnc32)c1 | -9.03 | 
33 | N#CC1=C(N)Oc2c(sc3ccccc23)C1c1ccco1 (stereo not given) |  | 15.8 µM (active)
34 | Cc1cc(/C=N/Nc2ccc([N+](=O)[O-])cn2)c(C)n1-c1cccc(C(=O)O)c1 |  | 2.82 µM (active)
35 | Cc1ccc(CCNC(=O)c2nnc(Cc3cccc(F)c3)o2)cc1 | -13.6 | 
36 | Cc1noc(/C=C/N(C)C)c1S(=O)(=O)N1CCCC(C(=O)Nc2cccc(F)c2)C1 (stereo not given) | -18.5 | 
37 | Cc1ccc(N2CC(NC(=O)Cc3cccs3)CC2=O)cc1 (stereo not given) | -5.96 | 
38 | Cc1ccc(-c2csc(NC(=O)c3cnccn3)n2)cc1C | -7.61 | 
39 | Cc1cccc(N2CCN(S(=O)(=O)c3ccc4[nH]c5c(c4c3)CCCCC5)CC2)c1C | 9.87 | 
40 | O=C(CSc1cn(CC(=O)N2CCOCC2)c2ccccc12)Nc1ccccc1 | -3.17 | 
41 | O=C(NCc1ccccc1Cl)c1cccn1-c1nnc(N2CCCCC2)s1 | -3.55 | 
42 | O=C(O)Cc1sc(-c2ccc(C(=O)O)cc2)nc1-c1ccccc1 | 2.5 | 
43 | O=C(Nc1ccccc1)/C(=C/c1ccc([N+](=O)[O-])cc1)NC(=O)c1ccccc1 | -6.58 | 
44 | COc1ccc(NS(=O)(=O)c2cc3c(cc2C)N(C(C)=O)CCO3)cc1 | -6.28 | 
45 | CC1CCCN(c2nc3c(S(=O)(=O)c4ccc(C(C)C)cc4)nnn3c3ccsc23)C1 (stereo not given) | 4.44 | 
46 | Cc1nnc(C)n1-c1ccc(C(=O)Nc2cccc(Br)c2)cc1 | -13.8 | 
47 | O=C1N/C(=C/c2cccs2)C(=O)N1Cc1ccc(F)cc1 | 4.61 | 
48 | O=C(CSc1ccc([N+](=O)[O-])cn1)Nc1ccc(N2CCOCC2)cc1 | 7.95 | 
49 | COc1cc(/C=N\Nc2nc(-c3cccs3)c(NC(C)=O)s2)ccc1O |  | 15.8 µM (active)
50 | CCOC(=O)c1cc2n(c1N)-c1ccccc1C2=O |  | 14.1 µM (active)

Row | Structure (SMILES) | activity, negative = inhibition [%] | Potency
51 | Cc1ccc(/C=C/C(=O)Nc2ccc([N+](=O)[O-])c(NC(=O)/C=C/c3ccc(C)o3)c2)o1 |  | 12.6 µM (active)
52 | N#C/C(=C\c1ccccc1C(F)(F)F)C(=O)Nc1ccccc1F | -2.13 | 
53 | Cc1ccc2nc(CNC(=O)c3ccccc3)[nH]c2c1 | -7.98 | 
54 | COC(=O)c1cc(S(=O)(=O)N2CCN(c3cc(Cl)ccc3C)CC2)c[nH]1 | 7.65 | 
55 | O=C(c1ccc(Cl)cc1)c1ccc(OCC(O)CN2CCCCC2)cc1 (stereo not given) | -6.29 | 
56 | Cn1ccc2cc(S(=O)(=O)N3CCCC(C(=O)NCc4ccccc4F)C3)ccc21 (stereo not given) | 4.83 | 
57 | Clc1cccc(N=C2NN=C(c3ccc4c(c3)OCCO4)CS2)c1 |  | 15.8 µM (active)
58 | CCOc1ccc(OCC)c(NC(=O)CN(c2ccc(C)cc2)S(=O)(=O)c2c(C)n[nH]c2C)c1 | -14.9 | 
59 | O=C(O)c1ccc2c(c1)C(=O)N(NC(=O)c1ccc(O)cc1)C2=O | -6.31 | 
60 | O=C(CN1CCN(c2ccccn2)CC1)N1CCc2ccccc21 | -14.3 | 
61 | Cc1ccc(-n2c(SCC(=O)Nc3cccc(F)c3)nc3c(oc4ccccc43)c2=O)cc1C | 5.17 | 
62 | COc1ccc(-c2nc3ccccc3o2)cc1NC(=O)c1cc([N+](=O)[O-])ccc1N1CCOCC1 | -9.81 | 
63 | O=C(NCc1ccccn1)c1ccc2nc(-c3ccco3)c(-c3ccco3)nc2c1 |  | 12.6 µM (active)
64 | COc1cc(CC(=O)N/N=C/c2ccccc2)c([N+](=O)[O-])cc1OC | -7.85 | 
65 | COc1ccc(CNC(=O)CSc2n[nH]c(-c3ccc(F)cc3)n2)cc1 | -4.28 | 
66 | COc1ccc(CNC(=O)c2cc3c(s2)-c2ccccc2OC3)cc1 | -9.54 | 
67 | Cc1nn(CC(=O)N/N=C/c2ccc(F)cc2)c(C)c1[N+](=O)[O-] | -6.13 | 
68 | COc1ccc(CCNC(=O)Cn2c(=O)cc(C(F)(F)F)c3c(C)nn(C)c32)c(OC)c1 | -7.4 | 
69 | Brc1ccc(-c2csc(N/N=C/c3ccc4c(c3)OCO4)n2)cc1 |  | 4.47 µM (active)
70 | Cc1ccc(CNC(=O)Cn2c(=O)ccc3cc(S(=O)(=O)N4CCCC4)ccc32)cc1 | 3.36 | 
71 | Cc1cc(C)c2sc(NC(=O)c3ccc(S(=O)(=O)N4CCCC4)cc3)nc2c1 | 5.67 | 
72 | CCOC(=O)c1c(NC(=O)COc2cc(C)ccc2C(C)C)sc(C)c1C |  | 25.1 µM (active)
73 | CCC(C)NC(=O)C1c2ccccc2Oc2ccccc21 (stereo not given) | -1.94 | 
74 | CCOC(=O)C1CCC(CN(Cc2ccc(OC)cc2)S(=O)(=O)c2ccc(F)c(C(=O)Nc3cc(C)ccc3C)c2)CC1 (stereo not given) | -2.42 | 
75 | Cc1[nH]c2ccccc2c1SCC(=O)Nc1nccs1 | -6.38 | 

Row | Structure (SMILES) | activity, negative = inhibition [%] | Potency
76 | Cc1ccc(Nc2ccc(C(N)=O)cc2[N+](=O)[O-])cc1 | -3.36 | 
77 | Cc1ccc(Cl)cc1N1CCN(S(=O)(=O)c2cc3[nH]c(=O)c(=O)[nH]c3cc2C)CC1 | 2.21 | 
78 | O=C(NNc1c2ccccc2nc2ccccc12)c1cc2ccccc2cc1O |  | 2 µM (active)
79 | CC1=Nc2cc(C(=O)NCc3ccc(C)cc3)ccc2Sc2ccc(Cl)cc21 | -7.16 | 
80 | COc1ccc(N2CCN(C(=O)CSc3ncnc4c3cnn4-c3ccc(OC)cc3)CC2)cc1 | -11.1 | 
81 | COc1ccccc1-c1nc(SC)n[nH]1 | 3.07 | 
82 | CCc1nnc(NC(=O)/C=C/c2ccc(C)o2)s1 | -4.8 | 
83 | COc1cc(/C=N/NC(=O)CCc2n[nH]c(=O)[nH]c2=O)ccc1O | -4.7 | 
84 | CNc1ccc(-c2nc(-c3ccco3)no2)cc1[N+](=O)[O-] | 3.41 | 
85 | CC(=O)c1cc(C#N)c(SCC(=O)C(C)(C)C)nc1C | -10.4 | 
86 | Cc1ccc(N2C(=O)C3C(c4ccccc4)(C2=O)C3(c2ccccc2)c2ccccc2)cc1 (stereo not given) | 4.8 | 
87 | Cc1ccc(OC(=O)CSc2nnc(-c3cccs3)o2)cc1 | 4.84 | 
88 | Cn1c(=O)c2c(n3c4ccccc4nc13)NC(=O)CC2c1cccc(Cl)c1 (stereo not given) | -2.25 | 
89 | Cc1c(-c2nc(-c3ccc4c(c3)OCO4)no2)nnn1-c1ccc(Br)cc1F | -17.8 | 
90 | COc1ccc(/C=C(/CC(=O)Nc2ccc(C)cc2)c2nc3ccccc3s2)cc1 | -13.3 | 
91 | Cc1ccc2sc(NNC(=O)c3ccc4c(c3)OCCO4)nc2c1C |  | 12.6 µM (active)
92 | O=Cc1cn(Cc2ccccc2)nc1-c1cccnc1 | -0.733 | 
93 | Cc1n[nH]c(=O)nc1N/N=C/c1cccs1 | -16.7 | 
94 | CN(Cc1ccccc1)c1ncnc2onc(-c3ccc(F)cc3)c12 | -8.33 | 
95 | COc1cc(OC)c(NC(=O)c2nc(-c3ccncc3)no2)cc1Cl | 15.5 | 
96 | CCCCc1nnc(NC(=O)CSc2nc(C)cc(=O)[nH]2)s1 | -3.3 | 
97 | Oc1ccc(CNc2ccccc2O)cc1 |  | 14.1 µM (active)
98 | O=C(Cn1c(-c2cccs2)cc2ccccc21)NCCc1ccc(Cl)cc1 | 1.45 | 
99 | COc1ccc(N2CCN(C(=O)CSc3nc4cc(OC)c(OC)cc4cc3C#N)CC2)cc1 | -10.6 | 
100 | COc1ccccc1CSc1ncc(-c2ccc([N+](=O)[O-])cc2)[nH]1 |  | 14.1 µM (active)
